Shown are actives, neighbours in structure and some others; about 1.5% of the full set was active somewhere.
RTF Ca sens inh: cardiac RTF calcium desensitization; IANBD-labeled cardiac RTF, Ca2+ fluorescence; inhibition, % at 7.15 µM; 0.12% of 340,000 active;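 active means inhibition above the mean inhibition of all tested compounds plus 3 SD, cut at about 17% in these data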;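 further: assay run at fixed EC70 calcium of 1.6 mM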
CRFBP-R2 block: CRF-BP/CRF-R2 complex antagonism. HEK293 CRF-R2/CRF-BP, CRF-induced calcium fluorescence. inhibition, % at 11.8 µM. 0.59% of 350,000 active;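 active means inhibition of the ligand-induced calcium signal above about 50% at the single tested concentration, limit read from the data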
IDE cell inh: inhibits human insulin-degrading enzyme in HEK cells. P14735. FAbetaB cleavage, fluorescence polarization. inhibition, % at 5.59 µM. 0.41% of 320,000 active. AID 434962;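 active means percent inhibition above the average of all tested compounds plus 3 SD, set per screening campaign, cut at about 16% in these data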;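 further: IDE supplied by intact live HEK cells; FP after avidin binding of uncleaved biotin substrate so inhibition keeps polarization high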
Target sequence (P14735 whole entry, looked up): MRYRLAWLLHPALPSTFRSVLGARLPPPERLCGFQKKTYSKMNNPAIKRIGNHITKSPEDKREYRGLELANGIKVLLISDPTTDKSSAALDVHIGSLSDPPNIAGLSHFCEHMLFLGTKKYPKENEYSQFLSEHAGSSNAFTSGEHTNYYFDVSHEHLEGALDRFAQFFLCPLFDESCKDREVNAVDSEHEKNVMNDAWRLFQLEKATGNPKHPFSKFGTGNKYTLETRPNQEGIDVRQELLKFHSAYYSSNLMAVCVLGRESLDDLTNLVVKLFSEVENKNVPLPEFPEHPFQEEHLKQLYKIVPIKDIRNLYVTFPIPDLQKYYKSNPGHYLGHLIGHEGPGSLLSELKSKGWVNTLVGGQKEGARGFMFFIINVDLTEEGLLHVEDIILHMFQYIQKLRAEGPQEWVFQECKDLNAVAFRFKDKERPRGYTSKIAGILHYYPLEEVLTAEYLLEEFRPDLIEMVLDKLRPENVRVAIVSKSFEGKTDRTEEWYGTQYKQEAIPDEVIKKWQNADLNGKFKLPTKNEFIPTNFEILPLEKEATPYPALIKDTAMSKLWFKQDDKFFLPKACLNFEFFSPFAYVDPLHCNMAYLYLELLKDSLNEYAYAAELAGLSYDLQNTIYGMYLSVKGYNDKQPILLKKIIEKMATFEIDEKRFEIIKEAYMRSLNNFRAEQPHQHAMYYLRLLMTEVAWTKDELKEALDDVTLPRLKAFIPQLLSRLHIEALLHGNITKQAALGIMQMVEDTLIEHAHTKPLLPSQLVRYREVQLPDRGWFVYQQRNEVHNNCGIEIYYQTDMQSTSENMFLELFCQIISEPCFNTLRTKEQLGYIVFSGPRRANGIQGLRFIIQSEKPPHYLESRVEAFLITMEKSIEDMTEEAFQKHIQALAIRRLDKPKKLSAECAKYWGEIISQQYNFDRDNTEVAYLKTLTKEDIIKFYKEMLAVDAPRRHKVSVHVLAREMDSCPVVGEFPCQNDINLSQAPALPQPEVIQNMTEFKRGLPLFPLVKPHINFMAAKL
RTF Ca sens act: increases calcium sensitivity of human cardiac regulated thin filaments; P19429+P45379; IANBD-labeled TnC RTF fluorescence at EC20 calcium; 0% EC20 calcium, 100% full calcium; activation, % at 7.2 µM; 0.24% of 340,000 active; AID 493008;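 active means activation above the mean over all tested compounds plus 3 SD, cut at about 30% in these data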;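 further: rise in fluorescence read as greater calcium sensitivity of cardiac thin filaments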
IDE cell activ: IDE (human) activation, cell-based. activation, % at 5.96 µM. 0.073% of 340,000 active. AID 493087. HEK cells, FAbeta-B cleavage, fluorescence polarization; 0% vehicle, 100% cell-free pure enzyme wells;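 active means activation above the mean of all tested compounds plus 3 SD, set per screening campaign, cut at about 17% in these data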
CRFBP-R2 agonist: agonists of human CRF-binding protein/CRF-R2 receptor complex | 0.46% of 350,000 active | AID 588473 | HEK293 CRF-R2/CRF-BP, calcium dye fluorescence (FLIPR); percent of saturating CRF peptide response | activation, % at 13.2 µM;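 active means activation of at least 50%, plus an integration ratio under a set limit after plate pattern correction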
Each line names hits and unclear results; the compound was inactive in the other large screens.

CCn1nc(C)cc1-c1nnc(SCC(=O)Nc2ccccc2)n1CCCOC	none
CCCCCCc1cc2cc(-c3nnc(-c4cc(OC)c(OC)c(OC)c4)o3)c(=O)oc2cc1O	CRFBP-R2 agonist 98.7 (no result: RTF Ca sens inh, RTF Ca sens act, IDE cell activ)
O=C(O)CCC1c2cc3c4cc2OC2Oc5cc6c(cc51)C(CCC(=O)O)c1cc5c7cc1OC(O6)c1cc6cc(c1)Oc1cc(cc(C(=O)O)c1)Oc1cc8cc(c1)C(Oc1cc(c(cc1C5CCC(=O)O)C3CCC(=O)O)OC(O4)c1cc(cc(c1)Oc1cc(cc(C(=O)O)c1)O8)Oc1cc(cc(C(=O)O)c1)Oc1cc(cc2c1)Oc1cc(cc(C(=O)O)c1)O6)O7 (centres undefined)	none (no result: RTF Ca sens inh, CRFBP-R2 block, RTF Ca sens act, IDE cell activ, CRFBP-R2 agonist)
O=C1C2C3CC(C2C(=O)N1c1cccc(Cl)c1)[C@H](O)C3O (some centres undefined)	none
O=c1c2ccccc2sn1-c1ccc(S(=O)(=O)N2CCCCC2)cc1	none
COc1cc(CN2CCN(C(=O)c3ccccc3F)CC2)cc(OC)c1OC	none (no result: IDE cell inh)
CC(NCC(=O)Nc1ccccc1C(=O)NC1CC1)c1cccc(Cl)c1 (centres undefined)	CRFBP-R2 block 66 (no result: IDE cell inh)
CCOC(=O)Cc1csc(NC(=S)NC(=O)c2ccc([N+](=O)[O-])cc2)n1	CRFBP-R2 block 57
Cc1ccc(NS(=O)(=O)c2ccc(C(=O)Nc3nncs3)cc2)cc1	CRFBP-R2 block 110
Cc1ccc(S(=O)(=O)Nc2cc(C(=O)Nc3cc(C)cc(C)c3)ccc2Cl)cc1	CRFBP-R2 block 55
Cc1ccc(N=Nc2ccc(O)c(P(=O)(c3ccccc3)c3ccccc3)c2)cc1	CRFBP-R2 block 108
Cc1ccc(NC(=O)c2cc3ccccc3oc2=N)cc1	none
Cc1ccc2nc(-c3ccc(NC(=O)CN4CCN(C(=O)c5ccco5)CC4)cc3)sc2c1	IDE cell inh 17.6
Cc1nc2sccn2c(=O)c1S(=O)(=O)Nc1cccc(Cl)c1C	CRFBP-R2 agonist 57.3
Cc1ccc2cccc(S(=O)(=O)N3CCCc4ccccc43)c2n1	CRFBP-R2 agonist 87.5
Cc1c(Cl)cccc1NC(=O)COC(=O)Cn1cnc2c1c(=O)n(C)c(=O)n2C	none
O=C(CSc1nc2ccccc2n1CCc1ccccc1)NC1CCS(=O)(=O)C1 (centres undefined)	CRFBP-R2 block 60
COC(=O)C(F)(F)Sc1c(C)[nH]c2ccccc12	CRFBP-R2 block 51.8
CSc1c(CC(=O)NCCCO)n(Cc2ccccc2)c2ccccc12	none
Cn1c2ccccc2c(=O)c2c(=O)n(C3CCCCC3)c(-c3ccco3)nc21	CRFBP-R2 agonist 99
O=C(c1ccc(Cl)cc1)N1CCC(C(=O)N2CCCc3ccccc32)CC1	none
O=C1c2cccc3c(O)ccc(c23)C(=O)N1Cc1ccccc1	RTF Ca sens act 957.0, IDE cell activ 58.6
COc1cc(/C=C2\N=C(c3ccccc3)OC2=O)ccc1OC(C)=O	none
Cc1onc(-c2ccccc2)c1C(=O)N1CCN(c2ncccc2C(F)(F)F)CC1	none
COc1ccc(NC(C)=O)cc1S(=O)(=O)NC(C)c1ccc(-n2ccnc2)cc1 (centres undefined)	none
CCN1C[C@@H]2[C@@H]3C(=O)N(Cc4ccccc4)C(=O)[C@@H]3[C@](C)(C1=O)N2C(=O)c1ccc(Br)cc1	none (no result: IDE cell inh)
N#CC1(C#N)C(c2ccccc2)OC23CCCCC2C1(C#N)C(=N)O3 (centres undefined)	RTF Ca sens act 30
CCOC(=O)[C@@H]1[C@H]2COc3ccccc3[C@@H]2N2C(=O)N(c3cccc(Cl)c3)C(=O)[C@]12C	none
Cc1[nH]n(C(N)=S)c(=O)c1N=Nc1cc(-c2ccc(Br)cc2)[nH]n1	CRFBP-R2 block 79.9 (no result: RTF Ca sens inh, RTF Ca sens act, IDE cell activ)
COc1ccc(N2CCN(C(=O)C3CCN(C(=O)c4ccc([N+](=O)[O-])cc4)CC3)CC2)cc1	none
CN(CC(=O)Nc1cccnc1)S(=O)(=O)c1ccc(Br)cc1	none
COc1ccc(COc2cc(-c3cccc(OC)c3)nc3ccc(NC(=O)c4ccc(C)cc4)cc23)cc1	RTF Ca sens act 32.5
COc1ccc(CN2CCCCC2C)cc1C (centres undefined)	CRFBP-R2 block 59.8, CRFBP-R2 agonist 162.5
C[C@H](NS(=O)(=O)c1ccccc1F)C(=O)OCC(=O)Nc1ccc2c(c1)OCCO2	none
Cc1ccccc1OC(C)C(=O)Nc1cccnc1 (centres undefined)	none
CCN(CC(=O)Nc1c(F)cccc1F)C(=O)C1CCN(S(=O)(=O)c2ccc(C)cc2C)CC1	none
O=C(Nc1ccc(S(=O)(=O)N2CCOCC2)cc1)c1ccc(Cl)c([N+](=O)[O-])c1	CRFBP-R2 block 56 (no result: IDE cell inh)
CC(C)(C)c1cc(C(=O)O)nn1-c1ccccc1	CRFBP-R2 block 67.8
O=C(Nc1cccc(S(=O)(=O)N2CCOCC2)c1)C1CCN(S(=O)(=O)c2ccccc2)CC1	none
O=c1cc(CN2CCc3ccccc32)nc2sccn12	none
O=C1S/C(=C\c2ccc(N3CCOCC3)o2)C(=O)N1Cc1c(F)cccc1Cl	RTF Ca sens act 100.1
CCn1nc(C)c(CNC(=O)C2CCC(=O)N(CCc3ccc(OC)cc3)C2)c1C (centres undefined)	none
COc1ccccc1OCC(=O)NCC1CCCN(C(=O)c2ccccc2C(C)=O)C1 (centres undefined)	CRFBP-R2 block 68.3
CC(C)N(C(=O)C[n+]1ccsc1N)c1ccccc1	CRFBP-R2 block 59.3
COc1ccc2[nH]c3c(c2c1)CCN1C(=O)C(CC(=O)NC(C)(C)C)C[C@H](C(=O)N2CCCCC2)[C@@]31C (some centres undefined)	none (no result: IDE cell inh)
COc1ccc(NC(=O)c2cc(-c3ccccc3Cl)on2)cc1	none
O=C(O)c1ccc2oc(=O)c(S(=O)(=O)c3ccc(F)cc3)cc2c1	none
O=C(COC(=O)C1(c2ccccc2F)CCCC1)NCc1ccc2c(c1)OCO2	none
CN(N=O)c1ccc(CC2CCc3ccccc32)cc1 (centres undefined)	none (no result: IDE cell inh)
CCn1cnc2cc(NCc3ccc(Br)cc3)ccc21	CRFBP-R2 agonist 52 (no result: RTF Ca sens inh, RTF Ca sens act, IDE cell activ)
COCC(COS(N)(=O)=O)C(C)C (centres undefined)	none
O=C(CC1OC(=O)c2ccccc21)Nc1cc(Cl)ccc1N1CCOCC1 (centres undefined)	none
COC(=O)c1ccc(NC(=O)COC(=O)CSc2nc(C)cc(C)n2)cc1	CRFBP-R2 block 52
OC1(c2nc3ccccc3[nH]2)CCCCC1	none
Cc1cccc(C(=O)NNC(=S)NC(=O)c2cccs2)c1	CRFBP-R2 agonist 154.2
COc1ccc(C2C(C#N)=C(N)Oc3cc(O)ccc32)cc1 (centres undefined)	none (no result: IDE cell inh)
CC1CCN(S(=O)(=O)c2ccc3c(c2)N(CC(=O)NCCCN2CCCC(C)C2)C(=O)CS3)CC1 (centres undefined)	none
CC(OC(=O)Cc1c[nH]c2ccccc12)C(=O)NC1CCCCC1C (centres undefined)	none
O=C(NCCN1CCN(C(=O)NC2CCCCC2)CC1)NC1CCCCC1	CRFBP-R2 block 67
COc1cc2c3nnc(-c4ccc(F)cc4)c-3cn(Cc3cccc(F)c3)c2cc1OC	RTF Ca sens act 48.5
C/C(=N\Nc1cc(C)nc(-c2ccccc2)n1)c1cccc([N+](=O)[O-])c1	CRFBP-R2 block 119.4
CC(=O)N1CCc2c(sc(NC(=O)c3ccc([N+](=O)[O-])o3)c2C#N)C1	none (no result: IDE cell inh)
